Assay outcomes as filed in PubChem.
ssDAF12 agonist: activates DAF-12 receptor from parasite S. stercoralis. HEK293 ssDAF-12/GRIP1 lit1-tk-luc reporter, luminescence; % of 3 µM dafachronic acid response. activation, % at 6.8 µM. hit rate 1% among 370,000. AID 652126;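 active = activation above the mean over all tested compounds plus 3 SD, cut at about 0.9% in these data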;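 note: 0% = DMSO-only wells and 100% = 3 µM delta7-dafachronic acid wells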
hgDAF-12 ag: hgDAF-12 agonism, primary luciferase screen; HEK293 GAL4-hgDAF12 UAS-luciferase reporter, agonist luminescence; normalized to butyrate control; activation, % at 6.8 µM; hit rate 1.8% among 370,000;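 active = activation above a cutoff set at the mean of all screened compounds plus 3 SD, cut at about 10% in these data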;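 note: 0% = DMSO wells and 100% = sodium butyrate wells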
DAX1 inh-1: inhibitors of human orphan nuclear receptor DAX1 (NR0B1). P51843. HEK293 Gal4-DAX1 luciferase reporter, luminescence. inhibition, % at 6.75 µM. hit rate 0.99% among 340,000;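 active = inhibition above the mean over all tested compounds plus 3 SD, cut at about 4.2% in these data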;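 note: 0% = DAX1-transfected cells with DMSO and 100% = empty-vector control cells with DMSO; inhibition shows as a rise in luminescence from relieved DAX1 repression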
Target sequence (P51843 207-470 limits assumed): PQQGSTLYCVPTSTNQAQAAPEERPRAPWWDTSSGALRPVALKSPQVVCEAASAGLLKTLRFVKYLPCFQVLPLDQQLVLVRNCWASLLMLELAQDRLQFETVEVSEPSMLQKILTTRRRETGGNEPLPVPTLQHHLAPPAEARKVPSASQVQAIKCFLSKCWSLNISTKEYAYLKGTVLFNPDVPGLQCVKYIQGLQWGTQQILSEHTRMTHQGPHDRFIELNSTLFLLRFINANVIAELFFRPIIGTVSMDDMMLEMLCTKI
DAX1 inh-2: inhibitors of DAX1 repression of SF-1 activated StAR promoter | AID 652010 | hit rate 1.1% among 370,000 | HEK293T StAR-luciferase reporter, SF-1/DAX-1 repression relief | inhibition, % at 6.8 µM;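 active = inhibition above the mean over all tested compounds plus 3 SD, cut at about 3.6% in these data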;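 note: 0% = DAX-1 cells with DMSO and 100% = cells lacking DAX-1 with DMSO; higher inhibition means more luminescence from relief of DAX-1 repression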
hcDAF12 agonist: activates DAF-12 receptor from parasite H. contortus | HEK293 hcDAF-12 lit1-tk-luc reporter, luminescence; 0% DMSO, 100% Δ7-dafachronic acid | activation, % at 6.8 µM | hit rate 1.4% among 370,000 | AID 652067;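 active = activation above the mean of all tested compounds plus 3 SD, cut at about 5.5% in these data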;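 note: 100% = response to 3 µM Δ7-dafachronic acid high control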
GAA850 FXN act: frataxin GAA850 promoter activation | activation, % at 6 µM | HEK293 lucGAA850 FXN promoter luciferase reporter, 24 h; percent of 10 µM SAHA response | AID 540364 | hit rate 0.56% among 360,000;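 active = activation above the average of all compounds screened plus 3 SD, cutoff fixed separately per campaign, cut at about 7.5% in these data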;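 note: 0% = DMSO wells and 100% = 10 µM SAHA wells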
* marks the source's active call; other numbers are inactive results; · = no result shown. Hits are enriched below; roughly 4.5% of the tested compounds scored in any of these assays.

SMILES | ssDAF12 agonist | hgDAF-12 ag | DAX1 inh-1 | DAX1 inh-2 | hcDAF12 agonist | GAA850 FXN act
CC1CCCN(c2ccc(C(=O)NCc3cccs3)cn2)C1 (stereo not drawn) | -0.3 | 5.7 | 0.2 | 2.8 | 0.4 | 5.0
CN(C)/C=C/C(=O)c1cccc(Oc2ncccn2)c1 | -1.1 | -3.6 | 4.6* | 0.0 | 0.7 | -2.9
COc1ccc(/C=C2\CC3(OC(=O)C4CCCC4)CCCN2C3)cc1 (stereo not drawn) | -0.7 | -1.0 | · | -0.3 | 1.1 | ·
COc1cccc(NC(=O)Nc2ccccc2Br)c1 | -0.8 | 10.9* | 1.7 | 0.6 | -2.1 | 2.5
COc1ccc(-c2nnn(Cc3ccccc3F)n2)cc1 | 0.1 | 12.5* | 3.4 | 0.4 | 1.6 | 3.1
CNC(=O)NC(=O)COC(=O)CCCOc1ccc(OC)cc1 | -0.6 | -0.2 | 5.6* | 0.2 | -1.3 | -0.2
CC(C)Sc1nnc(NC(=O)c2ccco2)s1 | 1.8* | 8.1 | 1.3 | 2.4 | 0.0 | 3.5
COC(=O)c1cn(-c2ccc(-c3noc4c3C(=O)N(CC(=O)N3CCOCC3)CC4)cc2)nn1 | -1.6 | 0.4 | · | 0.2 | 1.5 | ·
C/C(=N\NC(=O)c1ccco1)c1cc(Cl)sc1Cl | -0.1 | 6.9 | 2.2 | 3.8* | 2.3 | 2.2
Cn1cc(Cc2ccc(C(=O)N3CCCCC3)cn2)c2ccccc21 | -0.3 | 2.0 | · | -1.1 | 0.6 | -0.7
Cc1ccc(N/C=C/c2onc(C)c2[N+](=O)[O-])cc1 | -1.0 | 10.0 | 5.6* | 2.4 | 4.2 | 4.9
CN(C(=O)c1cccc(NC(=O)Cc2ccc(NC(=O)C3CCN(C(=O)CCc4ccccc4)CC3)cc2)c1)C1CCCC1 | -1.2 | 1.0 | · | -0.2 | -3.0 | ·
COc1ccc([C@@]23CCN=C2c2[nH]c4ccccc4c2CCN3)c(N)c1 | -1.2 | -1.0 | · | · | 5.0 | ·
CCCN1C(=O)C(=O)N(CC(=O)c2cc(C)n(C3CC3)c2C)C1=O | -0.8 | 10.0 | 1.5 | 3.8* | 3.4 | 1.4
Cc1cc(NC(=O)CSCC(=O)Nc2nc3ccccc3[nH]2)no1 | 0.6 | 2.9 | 0.6 | 2.6 | 5.8* | 0.0
N=c1c2c(ccn1CCCCc1ccccc1)Oc1ccc3ccccc3c1C2c1ccccc1 (stereo not drawn) | -1.3 | -3.6 | · | · | -1.6 | ·
O=C(c1cc(-c2ccc(Cl)cc2)on1)N1CCOCC1 | 0.0 | 12.2* | 0.8 | 4.0* | 3.7 | -0.5
N/C(=N\OC(=O)CCC1CCCC1)c1ccccn1 | -0.5 | 8.4 | 1.5 | 4.2* | 0.7 | 4.2
COC(=O)c1ccc(CN2CCCC(CO)(Cc3ccc(F)cc3F)C2)cc1 (stereo not drawn) | 1.0* | -1.3 | -1.0 | -0.2 | -2.5 | 3.1
Nc1nnn(-c2ccccc2)c1-c1ccccc1 | -1.7 | -0.9 | 4.6* | 0.4 | 2.1 | -0.1
CCC1CCCCN1CCCNC(=O)c1ccc(N2CCCC2=O)cc1 (stereo not drawn) | -1.0 | -0.3 | 0.7 | -1.0 | 0.7 | 3.7
COc1ccc(Cl)cc1NC(=O)COC(=O)C1COc2ccccc2O1 (stereo not drawn) | 1.0* | 1.2 | 0.3 | 0.1 | 5.5 | 1.1
O=c1[nH]c(=S)[nH]c2c1C(c1ccc(Br)cc1)c1c([nH]c(=S)[nH]c1=O)O2 | -1.1 | 0.2 | -1.2 | 0.2 | -1.6 | 0.0
Cn1c(NCc2ccc(Cl)cc2)nc2ccccc21 | 1.5* | 12.6* | 1.0 | 2.5 | 5.5 | 4.7
CC(=O)c1csc(COc2ccc(Cl)cc2)n1 | -0.2 | 7.8 | 9.3* | 2.4 | 3.0 | 1.9
SMILES | ssDAF12 agonist | hgDAF-12 ag | DAX1 inh-1 | DAX1 inh-2 | hcDAF12 agonist | GAA850 FXN act
O=C1OC(Cc2ccccn2)C(O)=C1C1=NCCCCN1 (stereo not drawn) | -0.6 | 13.2* | 5.3* | 2.3 | 3.8 | 3.8
O=C1[C@H]2[C@@H](c3ccc(F)cc3)N3C(=O)N(c4ccccc4)C(=O)[C@@]3(Cc3ccc(Cl)cc3)[C@H]2C(=O)N1C1CCCCC1 | -1.3 | 2.0 | -0.8 | 0.8 | 0.1 | 10.7*
Clc1ccc(-c2nc(-c3ccccn3)no2)cc1Cl | 0.4 | 12.4* | 2.4 | 3.6* | 3.8 | 6.6
Cc1cc(-c2nn3c(C)nnc3s2)ccc1NC(=O)C(C)(C)C | 0.4 | 12.3* | 0.9 | 3.0 | 5.3 | 2.7
O=C(c1cc([N+](=O)[O-])ccc1Cl)N1CCc2ccccc21 | -0.4 | 2.8 | -0.2 | -0.8 | 1.4 | 0.0
C=CCn1c(C)cc(C(=O)CSc2nc(N)cc(N)n2)c1C | -0.1 | 4.0 | 4.6* | 0.2 | 3.0 | 2.7
COC(=O)[C@]12C[C@H](CC(=O)NCc3ccc(C)o3)C(=O)N(Cc3ccc(Cl)cc3Cl)C1=C[C@H](C(C)C)O[C@@H]2C1CC1 | -1.3 | 2.6 | · | -1.2 | 1.6 | ·
COc1ccc(NC(=O)NC(C)C2CC3CCC2C3)cc1 (stereo not drawn) | 17.1* | -3.5 | 2.1 | 0.3 | 1.1 | 3.1
O=C(NCCc1c[nH]c2ccccc12)c1cc2sccc2n1Cc1ccccc1 | -1.3 | -1.5 | -1.6 | -0.8 | -1.9 | -1.5
O=C(CSC(=S)N1CCOCC1)Nc1nc(-c2ccccc2)c(-c2ccccc2)o1 | -1.3 | 0.5 | 5.6* | 0.8 | -0.4 | -2.0
Clc1ccc2nc(CSc3nncn3-c3ccccc3)cn2c1 | -2.1 | -1.3 | 0.5 | 0.4 | -2.1 | 1.4
COc1ccc(C(=O)/C=C/Nc2ccc(S(=O)(=O)Nc3onc(C)c3C)cc2)cc1 | 1.2* | 11.0* | 0.9 | 3.9* | 4.0 | 3.5
CCN(CC(=O)Nc1ccc2c(c1)OCCO2)C(=O)/C=C/c1ccccc1 | -1.1 | 0.6 | 1.0 | 0.8 | -0.4 | 0.1
CC(C)[C@H](NC(=O)[C@@H]1Cc2c([nH]c3ccccc23)C2c3ccccc3C(=O)N21)C(=O)N1CCC[C@@H]1C(=O)O (stereo partly drawn) | -0.3 | 0.6 | 4.2 | -0.9 | 5.7* | -0.1
CN[C@H]1C[C@H]2c3[nH]c4cccc(-c5ccc6c(c5)OCO6)c4c3CCN2C[C@H]1[C@H](C)O | -1.6 | 0.6 | · | -0.2 | -1.0 | ·
O=C(COc1ccccc1)Nc1nc(-c2cccs2)cs1 | -1.0 | -1.6 | 0.2 | 0.3 | -2.8 | 3.4
Cc1ccc(CSCC(=O)Nc2ccc3c(c2)OCO3)cc1 | -1.1 | -0.4 | 1.2 | -0.1 | -1.2 | -0.8
O=c1cc(-c2ccc(O)cc2)oc2ccc3ccccc3c12 | -1.9 | -11.9 | -3.8 | -3.7 | -3.3 | -6.3
Nc1[nH]c(C(=O)c2ccccc2)c(-c2ccc3ccccc3c2)c1C(=O)NCCc1ccc(Cl)cc1 | -1.6 | 6.0 | · | · | -2.5 | ·
O=C(O)C(=O)Nc1nc(-c2ccc3c(c2)OCCO3)cs1 | -1.0 | 1.7 | 0.3 | 2.1 | 2.1 | 1.1
CN(C)C(=O)C12CCC(C)(C(=O)C1Br)C2(C)C (stereo not drawn) | 1.0* | 0.5 | -0.8 | -0.5 | 0.3 | 0.9
COc1ccccc1NC(=O)CCC(=O)N/N=C(/C)c1ccc(C)cc1 | -0.8 | -1.1 | 8.4* | -0.1 | 0.7 | -0.6
